# Test results published in PubChem BioAssay AID588342 (National Center for Advancing Translational Sciences (NCATS), 2011).
# In all, about 360,000 compounds went through this assay and about 25,000 (6.9%) were called active. Another 9% or so got no clear call; they are omitted. The call rests on the fitted dose curve; in most records, active means well fitted inhibition curve with a large enough effect; inconclusive means small, poorly fitted or top-dose-only effect; inactive means flat fitted curve, though single readings scatter. Only a selection was taken, and actives are over-represented in it overall.
# Target: Luciferin 4-monooxygenase (Photinus pyralis) (UniProt P08659)
# Assay: qHTS profiling assay for firefly luciferase inhibitor/activator using purifed enzyme and Km concentrations of substrates (counterscreen for miR-21 project); further: nearly all actives have a fitted effect of over 55% in size;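 on activity change, negative = inhibition: plate controls were vehicle for no effect and reference inhibitor for full effect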
# Settings: purified FLuc, luminescence inhibition; series mostly up to 57.5 µM; activity change, negative = inhibition: at the top concentration
# Description: MLPCN Grant: 1 R21 NS059478-01 (miR-21 grant) Assay Provider: NCGC NCGC Assay Overview: Firefly (Photinus pyralis) luciferase is one of the most commonly used transcriptional reporters for a number of reasons. It is considered one of the more dynamically responsive reporters -that is, responsive to changes in reporter transcription - as it requires no post-translational modifications and is enzymatically active directly after protein synthesis (Wood, 1998). Additionally, the half-life of the luciferase protein is short relative to other reporter-gene products (Wood, 1995). Whereas reporters with long half-lives potentially allow for increased signal due to accumulation of reporter-gene product, once accumulated in the cell, dynamic changes in reporter-gene expression may be difficult to detect(Fan and Wood, 2007; Almond et al., 2004). It has been shown that wild-type P. pyralis luciferase has a half-life of approximately […] hours in mammalian cells (Thompson et al., 1991). Firefly luciferase reporter-gene assays are also generally considered one of the most sensitive assay types (Wood, 1995; Wood, 1998). Although light produced in a bioluminescence reaction is of lower intensity than that produced during fluorescence emission, this is offset by little to no background light inherent to luminescent assays. Thus the luciferase reporter can be expressed at much lower levels than fluorescent proteins while still providing robust signal. # However, it was initially observed, in 1991, by Thompson et al., that compounds that resemble the substrates of firefly luciferase (FLuc) can act as competitive inhibitors of the enzyme, and that these compounds, upon interaction with luciferase in the cell, can actually stabilize the protein and increase its half-life. Accumulated intracellular FLuc protein can be measured as an increase in luminescence signal, upon addition of detection reagents (which contain high concentrations of FLuc substrates) commonly used in high-throughput screening. In cell-based reporter gene assays that use FLuc as the reporter gene to quantitate the potential influence of a given compound against the target biology, this apparent increase in luminescence can mistakenly be interpreted as identification of a compound that is active against the target of interest. This is the case for the miR-21 FLuc reporter gene assay used to identify inhibitors of the miR-21 pathway (PubChem AID 2289) - compounds of interest will inhibit miR-21 biogenesis/expression or activity, and are identified by causing an increase in luminescence, due to increased FLuc translation. However, FLuc inhibitory compounds that stabilize the FLuc protein will give an identical read-out, making it difficult to distinguish compounds that are active against the target from those active against FLuc. Previous profiling work to determine the prevalence of compounds that affect FLuc enzymatic activity (PubChem AID 411) identified that ~3% of the MLSMR library (then at ~72K) inhibited FLuc. […] Since the MLSMR had grown to ~350K compounds, and since it was expected that a significant percentage of compounds found active in the miR-21 FLuc assay would be FLuc inhibitors, the library was screened for activity against FLuc using a biochemical assay of purified FLuc and KM concentrations of FLuc substrates (D-luciferin and ATP).
# NCGC Assay Protocol Summary: Reagents: 50mM Tris acetate, pH 7.5; 10mM Mg acetate; 10uM D-luciferin (Sigma #L9504); 10uM ATP; 0.01% Tween-20; 0.05% BSA; 10nM P. pyralis luciferase (Sigma #L9506) Control compounds used were two known firefly luciferase inhibitors (compounds (2) and (5) in Auld et al., 2010), and DMSO. […]
# Luciferin 4-monooxygenase (Photinus pyralis), sequence (P08659 whole entry, looked up): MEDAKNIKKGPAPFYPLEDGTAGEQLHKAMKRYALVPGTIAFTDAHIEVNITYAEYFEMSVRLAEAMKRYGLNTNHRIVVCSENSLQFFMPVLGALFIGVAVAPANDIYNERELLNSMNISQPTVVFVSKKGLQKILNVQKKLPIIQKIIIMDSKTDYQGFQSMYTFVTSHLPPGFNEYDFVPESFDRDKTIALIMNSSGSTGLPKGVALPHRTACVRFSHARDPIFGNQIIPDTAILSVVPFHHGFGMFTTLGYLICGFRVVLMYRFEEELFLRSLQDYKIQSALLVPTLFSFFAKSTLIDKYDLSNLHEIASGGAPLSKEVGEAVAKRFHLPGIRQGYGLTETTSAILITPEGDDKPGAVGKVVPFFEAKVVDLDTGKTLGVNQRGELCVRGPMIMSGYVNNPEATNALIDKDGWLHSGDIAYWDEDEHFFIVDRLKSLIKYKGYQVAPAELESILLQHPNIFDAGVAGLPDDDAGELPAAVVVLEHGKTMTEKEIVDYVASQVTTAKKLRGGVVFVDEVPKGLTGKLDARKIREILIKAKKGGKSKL
SMILES,"activity change, negative = inhibition",Potency
COc1ccc(OC)c(NC(=O)C2CCN(S(=O)(=O)c3ccc(C)cc3)CC2)c1,-3.03% (inactive),
Cc1ccc(OCC(=O)Nc2ccc(N3CCN(C(=O)c4ccco4)CC3)cc2)c(C)c1,0.84% (inactive),
COc1cccc(NC(=O)CN(C)C(=O)/C=C/c2cn(-c3ccccc3)nc2-c2cccs2)c1,-13.6% (inactive),
CCn1c2ccccc2c2cc(CN3CCN(Cc4cccc(Cl)c4)CC3)ccc21,-0.946% (inactive),
O=C(Nc1ccccc1F)c1cc(S(=O)(=O)N2CCCCC2)cs1,6.84% [at 2.3 µM] (inactive),
COc1ccc(N2C(=O)CC(Nc3ccc(F)cc3)C2=O)c([N+](=O)[O-])c1 (stereo not drawn),0.0586% (inactive),
CCS(=O)(=O)n1nc(-c2ccccc2)nc1SCc1ccccc1,,10.7 µM (active)
O=C(c1ccc(F)cc1)n1c(=S)nc2ccccn21,,0.269 µM (active)
COc1cccc(-c2coc3cc4oc(=O)c(CC(=O)O)c(C)c4cc23)c1,,19 µM (active)
CCn1c(SCC(=O)Nc2nc3ccc(OC)cc3s2)nnc1-c1ccoc1C,,10.7 µM (active)
Cc1ccc(S(=O)(=O)CC(=O)Nc2sc(C)c(C)c2C(N)=O)cc1,12% (inactive),
Cc1cc(F)ccc1S(=O)(=O)Nc1ccc(C(=O)N(C)Cc2ccco2)cc1,-0.606% (inactive),
Cn1c(=O)[nH]c(=O)c2c1nc(NCCc1ccccc1)n2Cc1ccc(F)cc1,-1.81% (inactive),
O=C(COC(=O)/C=C/c1cn(-c2ccccc2)nc1-c1cccnc1)Nc1ccc(Cl)cc1Cl,5.4% (inactive),
COc1cc2ccccc2cc1C(=O)Nc1ccc(S(=O)(=O)Nc2cc(C)on2)cc1,-15.8% (inactive),
C/C=N/NC(=O)CCCC(=O)N/N=C/C,-3.72% (inactive),
O=C(/C=C\NCC(=O)c1ccccc1)c1ccccc1,,12 µM (active)
COc1cc(Cl)ccc1OCc1cc(C(=O)N2CC[C@@H]3CCCC[C@H]3C2)no1,,23.9 µM (active)
Cc1cc(NC(=O)CN2CCCC(C)C2)n(-c2nc3ccccc3s2)n1 (stereo not drawn),-0.742% (inactive),
O=C(CN1CCN(c2nc(-c3ccccc3)cs2)CC1)NCc1ccc2c(c1)OCO2,-1.74% (inactive),
O=C1C=C(c2ccnc3cc(Cl)ccc23)C[C@@H](c2ccc3c(c2)OCO3)C1,2.17% (inactive),
CN(C(=O)c1ccc2c(c1)N(Cc1cccc(Cl)c1)C(=O)c1ccccc1S2=O)C1CCCCC1 (stereo not drawn),-10.7% (inactive),
O=C(OC1CCOC1=O)c1ccc(-c2nc3ccccc3s2)s1 (stereo not drawn),,0.19 µM (active)
COc1ccc(NC(=O)CCCNC(=O)Cn2cnc3sc4c(c3c2=O)CCCC4)cc1OC,1.63% (inactive),
CC(C)c1ccc(-c2nn[nH]n2)cc1,,6.01 µM (active)
COc1ccc(/C=N/N=C2/C(=O)Nc3ccccc32)cc1O,,19 µM (active)
CCN(CC)C(=O)CSc1nc2ccccc2n1CC(=O)N1CCN(c2ccccc2OC)CC1,7.05% (inactive),

SMILES,"activity change, negative = inhibition",Potency
CN1C(=O)/C(=C/c2ccco2)SC1=Nc1cccc(C(=O)O)c1,-13.8% (inactive),
CCC(=O)N1CCc2cc(Br)cc(S(=O)(=O)CCC(=O)N3CCN(c4ccc(F)cc4)CC3)c21,4.84% (inactive),
COCc1nc2ccccc2n1Cc1ccccc1Br,1.51% (inactive),
Cc1ccc(S(=O)(=O)N2CCC(C(=O)OCC(=O)N(C)c3ccccc3)CC2)cc1C,9.29% (inactive),
O=C(CCc1nc(-c2ccccc2)no1)Nc1cccc(C(=O)NC2CC2)c1,0.236% (inactive),
COc1ccc(CCNS(=O)(=O)c2cc(-c3cc(C)no3)ccc2C)cc1OC,-2.49% (inactive),
CCOc1cccc(C(=O)Nc2cnn(Cc3ccccc3)c2)c1,-18.7% (inactive),
S=C(NNC(=S)NC1CC2CCC1C2)NC1CC2C=CC1C2 (stereo not drawn),-0.235% (inactive),
Cc1ccc(C(=O)Nc2ccn(C)n2)cc1,10.3% (inactive),
Cc1ccc(Cl)cc1-n1ncc2c(N3CCC(C(N)=O)CC3)ncnc21,-2.86% (inactive),
Cc1ccc(-c2nc(Cn3c(=O)cc(-c4ccccc4)c4c(C)nn(C)c43)c(C)o2)cc1,-6.05% (inactive),
CCOc1ccc(C2NC(=S)NC3=C2CCc2ccccc23)cc1 (stereo not drawn),,21.3 µM (active)
COc1ccc(C(=O)NCc2ccc(Cl)cc2)cc1S(=O)(=O)N1CCCC1,-5.91% (inactive),
CC(C)Nc1ccc(-n2nc3ccccc3[n+]2[O-])cc1,,1.9 µM (active)
Cc1cc(C)n(C(=O)c2ccc(S(=O)(=O)N3CCCC3)cc2)n1,-0.0836% (inactive),
CC(C)c1ccc(NC(=O)c2cc(S(=O)(=O)N3CCc4ccccc4C3)ccc2F)cc1,-4.07% (inactive),
CCOc1ccc(NC(=O)CCC(=O)N2CC(C)Oc3ccc(C)cc32)cc1 (stereo not drawn),1.52% (inactive),
Cc1sc2ncn(CC(=O)NCCCC(=O)N(C)Cc3ccccc3)c(=O)c2c1C,1.87% (inactive),
Cc1nc(Nc2ccccc2F)c2nnn(Cc3ccccc3Cl)c2n1,-4.09% (inactive),
Cc1cc(NC(=O)CSc2nc3ccccc3n2CC(C)C)no1,-16.7% (inactive),
Cc1ccc(S(=O)(=O)N(C)C)cc1NC(=O)c1ccc(-n2cncn2)c([N+](=O)[O-])c1,-3.04% (inactive),
O=C(O)c1ccc(N/N=C/c2cn(-c3ccccc3)nc2-c2cccs2)cc1,,0.107 µM (active)
CCn1c(=O)c(=O)n(CC)c2cc(N3CCCCC3)c(NC(=O)c3cccc(F)c3)cc21,4.07% (inactive),
CCc1noc(C)c1C(=O)N1CCN(S(=O)(=O)c2cccc(C(F)(F)F)c2)CC1,4.82% (inactive),
CCOC(=O)C1CCN(c2c(Nc3cc(C)cc(C)c3)c(=O)c2=O)CC1,-0.907% (inactive),
O=C1CCCc2c1nc(-c1cccc(Cl)c1)n2O,-0.28% (inactive),
